Measurements as given in PubChem BioAssay AID485270 (The Scripps Research Institute Molecular Screening Center, 2010).
In all, about 330,000 compounds went through this assay and about 5,800 (1.8%) were called active. No stated cut-off is given here; in the data, active means inhibition mostly above about 38% (no sharp cut-off); inactive means mostly below about 40%. The entries come from a sample that favours actives as a whole.

What follows are compounds tested against Orexin/Hypocretin receptor type 1 (Homo sapiens) (UniProt O43613) (assay: antagonists of human orexin 1 receptor (OX1R) (AID 485270;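 further: 0% = agonist challenge alone and 100% = reference antagonist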)). Conditions: OX1R-expressing cells, FRET antagonist read-out; at 6.6 µM; stronger effect = higher value.
Chain of Orexin/Hypocretin receptor type 1 (Homo sapiens) (O43613 whole entry, looked up): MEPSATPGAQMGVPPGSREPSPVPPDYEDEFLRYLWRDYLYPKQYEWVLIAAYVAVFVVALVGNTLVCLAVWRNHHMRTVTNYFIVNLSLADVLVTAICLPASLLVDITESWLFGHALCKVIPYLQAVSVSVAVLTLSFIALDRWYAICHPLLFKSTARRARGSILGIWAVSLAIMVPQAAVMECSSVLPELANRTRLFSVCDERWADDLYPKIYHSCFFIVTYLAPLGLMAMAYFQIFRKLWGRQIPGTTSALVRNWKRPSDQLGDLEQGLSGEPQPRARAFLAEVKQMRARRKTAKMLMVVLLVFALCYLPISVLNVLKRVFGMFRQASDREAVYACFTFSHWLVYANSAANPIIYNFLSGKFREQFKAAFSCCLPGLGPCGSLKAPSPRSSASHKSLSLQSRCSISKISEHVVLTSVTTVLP

Row | Compound | inhibition
1 | COc1cccc(CNC(=O)COC(=O)CN2C(=O)NC3(CCCCC3C)C2=O)c1 (centres undefined) | 4.53% (inactive)
2 | CN(CC(=O)NCCc1ccc(S(N)(=O)=O)cc1)CC(=O)Nc1ccc(Cl)cc1 | 3.5% (inactive)
3 | Cc1ccc(S(=O)(=O)N(CC(=O)N2CCc3ccccc3C2)c2cccc(Cl)c2)cc1 | 40% (inactive)
4 | COc1cnn(-c2ccc([N+](=O)[O-])cc2)c(=O)c1Cl | 49.7% (active)
5 | O=[N+]([O-])c1cccc(/C=N/Nc2ncc(Br)cn2)c1 | 25.3% (inactive)
6 | Cc1c(NC(=O)Nc2ccccc2Cl)sc(=S)n1C | 12.2% (inactive)
7 | COc1ccc(-c2csc3nc(-c4ccccc4F)oc(=O)c23)cc1OC | 46.9% (active)
8 | O=C(NC(Nc1nc2ccc([N+](=O)[O-])cc2s1)(C(F)(F)F)C(F)(F)F)c1ccccc1 | 89.4% (active)
9 | O=C(CNC(=O)Cc1ccccc1)N=Nc1c(O)[nH]c2ccc(Br)cc12 | 8.32% (inactive)
10 | NS(=O)(=O)c1ccc(CNC(=O)c2ccc(Cl)cc2[N+](=O)[O-])cc1 | 70.7% (active)
11 | CCOC(=O)C1=C(C)N(C[C@@H]2CC[C@@H](Cc3ccc(-c4ccccc4)cc3)O2)C(=O)NC1c1ccc([N+](=O)[O-])cc1 (some centres undefined) | 5.68% (inactive)
12 | O=C(NCc1ccccc1)c1onc(CSc2nc3ccccc3[nH]2)c1C(=O)NCc1ccccc1 | 71.2% (active)
13 | Cc1[nH]n(C)c(=O)c1N=Nc1ccc(S(C)(=O)=O)cc1 | 75.9% (active)
14 | CC(=O)c1c(OCC(=O)N(C)C2CCCCC2)ccc2c(C)cc(=O)oc12 | 2.71% (inactive)
15 | COc1ccc(-c2nc3cc(C)ccn3c2NC2CCCCC2)cc1SC1CCCCC1 | 11.5% (inactive)
16 | CN1OC(COC(=O)c2ccc(Cl)cc2)CC1c1ccccc1 (centres undefined) | -0.66% (inactive)
17 | Fc1ccccc1/C=N/n1c(-c2cccnc2)n[nH]c1=S | 11.6% (inactive)
18 | COc1ccccc1-c1sc2ccccc2c1C#CC1(O)CCCCC1 | 6.27% (inactive)
19 | Cc1oc2cc([N+](=O)[O-])c(O)c([N+](=O)[O-])c2c1C(=O)c1ccc(Br)cc1 | 67.5% (active)
20 | COc1ccc(S(=O)(=O)N2CCOCC2)cc1NC(=O)CSc1nnc(NC2CC2)s1 | 5.24% (inactive)
21 | CC(=O)Oc1ccccc1C(=O)Nc1ncc([N+](=O)[O-])s1 | 86% (active)
22 | O=C(C[C@H]1C/C=C\C[C@@H](NC(=O)OCC2c3ccccc3-c3ccccc32)C(=O)O[C@@H](c2ccccc2)CNC1=O)N[C@H](CO)Cc1ccccc1 | 6.4% (inactive)
23 | O=C(NCc1ccc2c(c1)OCO2)c1c(-c2ccsc2)sc2ccccc12 | 35.8% (inactive)

Row | Compound | inhibition
24 | CCOc1ccc(NC(=O)CCS(=O)(=O)c2cccc3nsnc23)cc1 | 85.9% (active)
25 | CN1CCN(/N=C/c2ccc(-c3ccc([N+](=O)[O-])cc3)o2)CC1 | 83.2% (active)
26 | O=C1NC(=O)C2C1C(c1ccc([N+](=O)[O-])cc1)=NN2Cc1ccccc1 (centres undefined) | 75.4% (active)
27 | COC(=O)CSc1snnc1-c1ccc(Cl)c(Cl)c1 | 33.7% (inactive)
28 | O=C(NNS(=O)(=O)c1c(F)cc(F)c(Cl)c1F)C12CC3CC(CC(C3)C1)C2 | 6.19% (inactive)
29 | CC1Cc2cc(/C(O)=C3\C(=O)C(=O)N(CCN4CCOCC4)C3c3ccccc3F)ccc2O1 (centres undefined) | 6.48% (inactive)
30 | c1ccc2c(CSCc3nc4ccccc4[nH]3)cccc2c1 | 90.8% (active)
31 | CCOc1ccccc1Nc1ccc2nonc2c1[N+](=O)[O-] | 20% (inactive)
32 | O=C(COC(=O)c1ccncc1)Nc1ccc2c(c1)OCO2 | 9.22% (inactive)
33 | COc1cc(/C=C/C(=O)OCC(=O)c2ccccc2)cc(OC)c1OC | 7.01% (inactive)
34 | O=C(CSc1ncn[nH]1)Nc1ccc(Br)cc1Br | 5.47% (inactive)
35 | O=C(NNC(=O)c1ccc(Cl)nc1)c1ccc(Br)cc1 | 8.95% (inactive)
36 | N#CC(=C1CCCC1)c1nc(-c2ccc(Cl)cc2)cs1 | 20.1% (inactive)
37 | Cc1oc2c(c1C(=O)N1CCOCC1)C(=O)c1ccccc1C2=O | 90.1% (active)
38 | COc1ccc(NC(=O)N(C)C[C@H]2Oc3ccc(NC(=O)C4CC4)cc3C(=O)N([C@H](C)CO)C[C@@H]2C)cc1 | 9.29% (inactive)
39 | CCN(C(=O)COC(=O)CCC(=O)c1cccs1)C1CCCCC1 | 3.19% (inactive)
40 | O=c1[nH]c(=O)c2nc3ccccc3nc2[nH]1 | 53.3% (active)
41 | Cc1cc(C(C)(C)C)oc1C(=O)N(CC(=O)NC1CCCC1)Cc1ccc(Cl)cc1 | 22.5% (inactive)
42 | O=C(CN1C(=O)NC2(CCCCCC2)C1=O)Nc1ccc([N+](=O)[O-])cc1 | 11.2% (inactive)
43 | Cc1nc2nc(SCC(=O)Nc3cccc(F)c3)[nH]c2cc1Br | 57.5% (active)
44 | COc1ccc(CCNC(=O)/C(C#N)=C2\N=C(NC(=O)c3cccs3)c3ccccc32)cc1 | 110% (active)
45 | C=CC[C@H](CC(=O)OC(C)(C)C)C(=O)OC[C@H]1CCCN1C(=O)[C@H](CC=C)CC(=O)N(CCO)Cc1ccccc1 | 2.54% (inactive)
46 | O=C(CCS(=O)(=O)c1cccc2nonc12)NCCc1ccccc1Cl | 40.5% (inactive)

Row | Compound | inhibition
47 | O=C(NCCC1CCCCN1S(=O)(=O)c1cccs1)C(=O)Nc1ccc(F)cc1F (centres undefined) | 12.6% (inactive)
48 | O=C(COC(=O)c1ccc(F)cc1)NCC1COc2ccccc2O1 (centres undefined) | 6.76% (inactive)
49 | COc1ccccc1CNC(=O)COC(=O)c1cccs1 | 2.2% (inactive)
50 | COc1ccc(CC(=O)N[C@@H](CCSC)c2nc3ccccc3[nH]2)cc1 | 33.1% (inactive)
51 | C=C1c2cccc(OC)c2O[C@H](C(=O)OCC)[C@@H]1CCCCCC | 1.8% (inactive)
52 | COc1ccc(NC(=O)CS(=O)(=O)c2ccccc2)cc1 | -4.46% (inactive)
53 | COc1ccc2c(Cl)c(C(=O)NCc3ccco3)sc2c1 | 5.49% (inactive)
54 | CCOC(=O)C1=CN(Cc2ccc(Br)cc2)S(=O)(=O)N(C)C1C (centres undefined) | 6.18% (inactive)
55 | COc1ccc(CCn2c(NN=C3CCCC3)nc3c2c(=O)[nH]c(=O)n3C)cc1 | 18.2% (inactive)
56 | CCOC(=O)C1CCN(C(=O)CN2C(=O)NC(C)(c3ccc4cc(OC)ccc4c3)C2=O)CC1 (centres undefined) | 9.95% (inactive)
57 | CC1(C)C/C(=N/Nc2ccc([N+](=O)[O-])cc2[N+](=O)[O-])C(C)(C)O1 | 7.54% (inactive)
58 | C=CCSc1nnc(NC(=O)c2ccc(NC(C)=O)cc2)s1 | 5.19% (inactive)
59 | Cc1ccc(C(=O)OCc2nc(N)nc(Nc3ccccc3C)n2)cc1 | -2.57% (inactive)
60 | CN(CCO)S(=O)(=O)c1ccc2c(c1)C(=O)c1cc(S(=O)(=O)N(C)CCO)ccc1-2 | 57.6% (active)
61 | CC(C)OCCCNC(=O)c1cc(Sc2ccc(F)cc2)nc2ccccc12 | 23.4% (inactive)
62 | Cn1nnc2cc(C(=O)NCCC3=CCCCC3)ccc21 | 20.7% (inactive)
63 | Cc1ccc(CNC(=O)CCNS(=O)(=O)c2cccc3nonc23)cc1 | 9.03% (inactive)
64 | O=C(CCCOc1ccccc1)NNC(=O)c1ccc(Cl)cc1 | 2.88% (inactive)
65 | CN(C(=O)c1cccc(NC(=O)Cc2cccc([N+](=O)[O-])c2)c1)C1CCCCC1 | 10.1% (inactive)
66 | CCOc1cc(/C=C2\SC(N3CCCCC3)=NC2=O)ccc1O | 25.6% (inactive)
67 | COc1ccc(C(=O)NC2CC(C)(C)Cc3c2cnn3-c2ccccc2C)o1 (centres undefined) | 71.7% (active)
68 | Cc1ccc(NS(=O)(=O)c2ccc(C(C)C)cc2)cc1S(=O)(=O)N1CCOCC1 | 1.43% (inactive)
69 | COc1ccc(CNC(=O)C(NS(=O)(=O)c2cccc3nsnc23)C(C)C)cc1 (centres undefined) | 26.5% (inactive)

Row | Compound | inhibition
70 | Cc1ccc(NC(=O)COC(=O)C2CC2)cc1S(=O)(=O)N1CCOCC1 | 4.49% (inactive)
71 | CCOC(=O)c1cccc(NC(=O)CN(c2ccc(C)cc2)S(=O)(=O)c2c(C)noc2C)c1 | 68.3% (inactive)
72 | COc1ccc(N(C)S(=O)(=O)c2ccc3c(c2)CC(C)N3C(=O)C2CC2)c(OC)c1 (centres undefined) | 13.5% (inactive)
73 | CCC(C)c1ccc(NC(=O)COC(=O)C2CCCC2)cc1 (centres undefined) | 5.25% (inactive)
74 | COc1ccc(C(=O)O)cc1S(=O)(=O)NC1CCN(Cc2ccccc2)CC1 | 2.69% (inactive)
75 | CC(C)n1cnc2c(NCc3ccccc3)cc(OCC3CCN(C)CC3)cc21 | 19.4% (inactive)
76 | CCCCOC(=O)CCCc1ccc([N+](=O)[O-])cc1[N+](=O)[O-] | 18.3% (inactive)
77 | CN(CCC1CCOCC1)Cc1cn[nH]c1-c1ccc(-c2ccccc2)cc1 | 7.23% (inactive)
78 | Cc1cccc(NC(=O)C2CCN(S(=O)(=O)c3cccc4cccnc34)CC2)c1 | 7.8% (inactive)
79 | O=C(Nc1ccc(N2CCOCC2)cc1)c1cccc(S(=O)(=O)N2CCOCC2)c1 | 1.87% (inactive)
80 | Cc1ccc(-c2c[n+](=O)c3c(n2[O-])CCC3)cc1 | 17.4% (inactive)
81 | CCOC(=O)[C@@H]1[C@H]2COc3ccc(Br)cc3[C@H]2N2C(=O)N(c3ccc(C)cc3)C(=O)[C@@]12C | 10.5% (inactive)
82 | Cc1ccc(S(=O)(=O)N2CCN(CC(=O)N/N=C/c3cc([N+](=O)[O-])ccc3Cl)CC2)cc1 | 19.3% (inactive)
83 | Cc1ccc(S(=O)(=O)NNC(=O)Nc2cccc3ccccc23)cc1 | 21.8% (inactive)
84 | O=C(NN=Cc1ccc(N2CCOCC2)cc1)c1cc2ccccc2cc1O | 8.04% (inactive)
85 | COc1ccc(-c2noc(-c3cccc(OC)c3OC)n2)cc1OC | 45.8% (active)
86 | CC1CCCCC1NCC(=O)Nc1ccccc1C(=O)Nc1ccccc1 (centres undefined) | 7.92% (inactive)
87 | CCCN=C1N(C)C[C@@H]2[C@@H]3C(=O)N(Cc4ccccc4)C(=O)[C@@H]3[C@](C)(C(=O)OC)N12 | 3.52% (inactive)
88 | CCCCN(C)CCCNC(=O)c1cc(-c2cccs2)nc2ccccc12 | 13.3% (inactive)
89 | Cc1cc(C)cc(NC(=O)C(OC(=O)c2ccc(O)cc2)c2ccccc2)c1 (centres undefined) | 9.51% (inactive)
